# Measured values: article PMC5540273 (PLoS ONE, 2017)
# How the values were obtained:
# Settings in all cases: concentration: 1 μM, replicates: in singlicate; n = 1
# CAMK4 = system: CAMK4
# CAMKK1 = system: CAMKK1
# CAMKK2 = system: CAMKK2
# CASK = system: CASK
# CDC2L1 = system: T1, CDC2L1
# T1 construct: gene CDK11B
# CDC2L2 = system: CDC2L2
# CDC2L5 = system: T2, CDC2L5
# T2 construct: gene CDK13
# CDK11 = system: T3, CDK11
# T3 construct: gene CDK19
# CDK2 = system: CDK2
# CDK3 = system: CDK3
# CDK4-cyclinD1 = system: CDK4-cyclinD1
# CDK4-cyclinD3 = system: CDK4-cyclinD3
# CDK4 = system: CDK4
# CDK5 = system: CDK5
# CDK7 = system: CDK7
# CDK8 = system: CDK8
# CDK9 = system: CDK9
# CDKL1 = system: CDKL1
# CDKL2 = system: CDKL2
# CDKL3 = system: CDKL3
# 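Note: KINOMEscan kinase panel screen.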
Structure (SMILES),%Inh (CAMK4) [%],%Inh (CAMKK1) [%],%Inh (CAMKK2) [%],%Inh (CASK) [%],%Inh (CDC2L1) [%],%Inh (CDC2L2) [%],%Inh (CDC2L5) [%],%Inh (CDK11) [%],%Inh (CDK2) [%],%Inh (CDK3) [%],%Inh (CDK4-cyclinD1) [%],%Inh (CDK4-cyclinD3) [%],%Inh (CDK4) [%],%Inh (CDK5) [%],%Inh (CDK7) [%],%Inh (CDK8) [%],%Inh (CDK9) [%],%Inh (CDKL1) [%],%Inh (CDKL2) [%],%Inh (CDKL3) [%]
Cn1cncc1-c1cc2c(Nc3ccc(OCc4ccccc4)cc3)ncnc2cn1 [GW281179],0,3,32,20,0,17,0,47,0,7,0,4,0,0,0,17,0,100,21,0
Fc1ccc(-c2nc3n(c2-c2ccncc2)CCS3)cc1 [GI98581],0,8,0,20,0,0,0,7,6,24,0,0,31,6,0,19,0,2,4,0
COc1ccc(Nc2nccc(N3CCC(NC(=O)C(C)c4ccc(Cl)cc4)CC3)n2)cc1 (stereo not drawn) [GSK1379812],0,0,31,3,0,10,0,63,0,0,0,0,33,0,0,20,0,4,0,0
Fc1ccc(-c2nc[nH]c2-c2ccncc2)cc1 [SB-217360],0,0,1,13,0,0,0,0,0,0,0,0,15,0,0,38,0,12,16,2
Cn1cnc2c(N)ncnc21 [SKF-97623],7,0,0,7,0,0,0,0,44,0,19,0,25,0,0,46,0,91.1,48,0
CS(=O)(=O)CCNCc1nc(-c2ccc3ncnc(Nc4ccc(OCc5ccccc5)c(Cl)c4)c3c2)cs1.Cl [GW582764],0,0,7,5,0,0,0,0,0,1,45,0,38,0,0,47,0,9,18,0
O=C(Nc1n[nH]c2nc(-c3ccco3)c(Br)cc12)C1CCN(Cc2ccccc2)C1.O=C(O)[C@H](O)[C@@H](O)C(=O)O (stereo not drawn) [SB-742034],0,20,25,40,20,36,44,0,13,0,0,0,14,8,81,0,0,51,69,0
COc1ccc(Nc2nccc(N3CCC(NC(=O)c4cc5ccccc5s4)C3)n2)cc1 (stereo not drawn) [GSK1379738],0,11,2,21,0,17,0,41,0,12,0,6,19,0,0,6,2,8,35,0
CCn1c(-c2ccccc2)nc2cnccc21 [SB-733416],13,0,0,18,0,0,98.3,0,12,19,0,6,3,0,0,0,0,0,9,0
COc1cccc(C2=C(Nc3cc(Cl)c(O)c(Cl)c3)C(=O)NC2=O)c1 [SB-390767],0,11,0,32,0,0,0,0,0,18,0,0,0,5,0,0,0,1,20,0
O=C1NC(=O)C(c2ccc(Cl)cc2)=C1Nc1cccc(Cl)c1 [SB-317651],29,7,5,27,0,4,0,6,0,8,12,0,100,0,16,2,0,11,20,2
Cn1cncc1C(=O)NC1CCN(c2ccnc(Nc3ccc(F)cc3)n2)C1 (stereo not drawn) [GSK1379717],0,30,32,14,0,6,0,3,0,0,0,14,2,0,0,29,0,99,3,99.5
Cc1ccc(NC(=O)Nc2ccccc2F)cc1-c1ccc(C(=O)Nc2ccncc2)cc1 [GSK1398477],5,15,31,17,8,10,0,12,0,24,0,0,0,5,0,19,3,7,30,0
COc1cccc(CNC(=O)NC2CCN(c3ccnc(Nc4ccc(F)cc4)n3)C2)c1 (stereo not drawn) [GSK1379723],0,79,78,27,0,0,0,0,0,6,0,15,0,0,0,0,0,0,39,0
COC(=O)C(NC(=O)NC1CCN(c2ccnc(Nc3ccc(F)cc3)n2)C1)c1ccccc1 (stereo not drawn) [GSK1379712],0,25,23,2,0,17,0,54,81,19,20,4,29,1,14,58,18,0,10,0
Cc1c(Cn2c(C)c(C)n3c(=O)cc(N4CCOCC4)nc23)cccc1C(F)(F)F [GSK2328680],0,0,10,16,0,14,0,0,2,7,0,0,0,0,0,34,0,100,6,0
CC(C)c1cc(-c2ccc3c(N)n[nH]c3c2)nc(N)n1 [GSK2250882],0,0,18,21,0,5,0,0,0,5,0,0,0,0,0,20,0,23,20,0
Nc1nccc(-c2c(-c3ccc(F)cc3)ncn2C2CCN(Cc3ccccc3)CC2)n1 [SB-219980],13,2,0,0,7,38,0,1,0,0,0,0,5,16,13,0,0,0,0,9
CCCCc1nn2ncccc2c1-c1ccnc(NC2CC2)n1 [GW684374],0,0,14,0,0,11,0,5,0,0,0,12,21,0,0,0,0,0,15,0
COc1ccc(Nc2nccc(NCCNC(=O)Nc3cc(C)ccc3C)n2)cc1 [GSK1379899],0,13,0,0,0,0,0,0,0,6,0,0,3,0,0,13,0,0,21,0
CNC(=O)c1ccc(C)c(-n2c(C)cc(OCc3ccc(F)cc3F)c(Br)c2=O)c1,0,0,1,0,0,0,0,57,0,15,0,0,0,0,4,4,0,91.9,3,25
